Our source for the viability values is PubChem BioAssay.

SMILES strings stand for the structures. Unmarked numbers belong to inactive results. Activity calls are given as the source filed them.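 How the source made its calls: active means normalized viability below 100% at a tested concentration; inactive means the rest.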

One assay in a line: drug combination growth inhibition, ovarian cancer – cell-based, oncology-focused library, rucaparib conditional, profiling panel (AID 1508598). To be noted: patient-derived ovarian cancer cells, CellTiter-Glo viability, 144 h; at 0.000305 µM; OCI-P5x cells; with rucaparib 20 µM; active compounds read low; 100% = cells with rucaparib alone. On the technique in general: ATP-based viability assays read luminescence as a measure of living cells.
For the compound `N[C@@H]1CCCN(c2c(/C=C3\SC(=O)NC3=O)cccc2-c2ccccc2)C1`, the viability (as a rule, a read-out of living cells in per cent, often relative to untreated cells) is 96.6% (active).

In the case of `C[C@@H]1C[C@H]2[C@@H]3CCC4=CC(=O)C=C[C@]4(C)[C@]3(F)[C@H](O)C[C@]2(C)[C@]1(O)C(=O)CO`, the viability was 107%.

As for `Cc1cc2c(C(=O)NC[C@H](C)c3ccccc3)c(O)c(O)cc2c(O)c1-c1c(C)cc2c(C(=O)NC[C@H](C)c3ccccc3)c(O)c(O)cc2c1O`, the viability is 99.3% (active).

For `Nc1nc(F)nc2c1ncn2[C@H]1O[C@H](CO)[C@@H](O)[C@@H]1O`, the viability is 104%.

Take `COc1cccc2c1C(=O)c1c(O)c3c(c(O)c1C2=O)C[C@@](O)(C(=O)CO)C[C@H]3O[C@H]1C[C@H](N)[C@@H](O)[C@H](C)O1`: the viability is 107%.

For `C=C1/C(=C/C=C2\CCC[C@@]3(C)[C@H]2CC[C@H]3[C@H](C)/C=C/[C@@H](C)C(C)C)C[C@H](O)C[C@@H]1O`, the viability is 101%.

On to `CO[C@H]1C[C@H]2CC[C@@H](C)[C@@](O)(O2)C(=O)C(=O)N2CCCC[C@H]2C(=O)O[C@H]([C@H](C)C[C@@H]2CC[C@H](OP(C)(C)=O)[C@H](OC)C2)CC(=O)[C@H](C)/C=C(\C)[C@@H](O)[C@@H](OC)C(=O)[C@H](C)C[C@H](C)/C=C/C=C/C=C/1C`, for which the viability is 79.2% (active).

As to `C=CCNC1=C2C[C@@H](C)C[C@H](OC)[C@H](O)[C@@H](C)/C=C(\C)[C@H](OC(N)=O)[C@@H](OC)/C=C\C=C(\C)C(=O)NC(=CC1=O)C2=O`, the viability is 119%.

On to `CC[C@]1(O)C[C@@H]2CN(CCc3c([nH]c4ccccc34)[C@@](C(=O)OC)(c3cc4c(cc3OC)N(C=O)[C@@H]3C45CCN4CC=C[C@](CC)([C@H]45)[C@H](OC(C)=O)[C@]3(O)C(=O)OC)C2)C1` (stereo partly specified), for which the viability is 88.8% (active).

Turning to `COc1cccc2c1C(=O)c1c(O)c3c(c(O)c1C2=O)C[C@@](O)(C(C)=O)C[C@H]3O[C@H]1C[C@H](N)[C@H](O)[C@H](C)O1`, the viability is 110%.

For `CCOc1ccc(Cc2cc([C@@H]3O[C@H](CO)[C@@H](O)[C@H](O)[C@@H]3O)ccc2Cl)cc1`, the viability is 94.3% (active).

In the case of `CC(=O)[C@]1(O)Cc2c(O)c3c(c(O)c2[C@H](O[C@H]2C[C@H](N)[C@H](O)[C@H](C)O2)C1)C(=O)c1ccccc1C3=O`, the viability was 110%.

For `CCC1=CC2CN(C1)Cc1c([nH]c3ccccc13)[C@@](C(=O)OC)(c1cc3c(cc1OC)N(C)[C@H]1[C@@](O)(C(=O)OC)[C@H](OC(C)=O)[C@]4(CC)C=CCN5CC[C@@]31[C@H]54)C2` (stereo partly specified), the viability is 1.99% (active).

Take `CC(=O)O[C@H]1C(=O)[C@@]2(C)C([C@H](OC(=O)c3ccccc3)[C@]3(O)C[C@H](OC(=O)[C@H](O)[C@@H](NC(=O)c4ccccc4)c4ccccc4)C(C)=C1C3(C)C)[C@]1(OC(C)=O)CO[C@@H]1C[C@H]2O` (stereo partly specified): the viability was 125%.

For `CO[C@H]1C[C@H]2CC[C@@H](C)[C@@](O)(O2)C(=O)C(=O)N2CCCC[C@H]2C(=O)O[C@H]([C@H](C)C[C@@H]2CC[C@H](OC(=O)C(C)(CO)CO)[C@H](OC)C2)CC(=O)[C@H](C)/C=C(\C)[C@@H](O)[C@@H](OC)C(=O)[C@H](C)C[C@H](C)/C=C/C=C/C=C/1C`, the viability was 85% (active).

Regarding `CO[C@H]1/C=C\C=C(\C)C(=O)NC2=CC(=O)C(NCCN(C)C)=C(C[C@@H](C)C[C@H](OC)[C@H](O)[C@@H](C)/C=C(\C)[C@@H]1OC(N)=O)C2=O`, the viability was 120%.

Regarding `CC(C)(C(=O)NCC(F)(F)C(F)(F)F)C(=O)N[C@H]1C(=O)Nc2ccccc2-c2ccccc21`, the viability is 103%.

As to `CC1(C)O[C@@H]2C[C@H]3[C@@H]4CCC5=CC(=O)C=C[C@]5(C)[C@]4(F)[C@H](O)C[C@]3(C)[C@@]2(C(=O)CO)O1`, the viability was 97.2% (active).

The assay is the same for the next values; noted with them: patient-derived ovarian cancer cells, CellTiter-Glo viability, 144 h; at 0.000305 µM; OCI-P5x cells; without rucaparib; active compounds read low.
With `N[C@@H]1CCCN(c2c(/C=C3\SC(=O)NC3=O)cccc2-c2ccccc2)C1`, the viability was 112%.

Regarding `C[C@@H]1C[C@H]2[C@@H]3CCC4=CC(=O)C=C[C@]4(C)[C@]3(F)[C@H](O)C[C@]2(C)[C@]1(O)C(=O)CO`, the viability is 121%.

As to `Cc1cc2c(C(=O)NC[C@H](C)c3ccccc3)c(O)c(O)cc2c(O)c1-c1c(C)cc2c(C(=O)NC[C@H](C)c3ccccc3)c(O)c(O)cc2c1O`, the viability is 89.3% (active).

Take `Nc1nc(F)nc2c1ncn2[C@H]1O[C@H](CO)[C@@H](O)[C@@H]1O`: the viability is 108%.

`COc1cccc2c1C(=O)c1c(O)c3c(c(O)c1C2=O)C[C@@](O)(C(=O)CO)C[C@H]3O[C@H]1C[C@H](N)[C@@H](O)[C@H](C)O1`: the viability is 105%.

For `C=C1/C(=C/C=C2\CCC[C@@]3(C)[C@H]2CC[C@H]3[C@H](C)/C=C/[C@@H](C)C(C)C)C[C@H](O)C[C@@H]1O`, the viability was 100%.

For the compound `CO[C@H]1C[C@H]2CC[C@@H](C)[C@@](O)(O2)C(=O)C(=O)N2CCCC[C@H]2C(=O)O[C@H]([C@H](C)C[C@@H]2CC[C@H](OP(C)(C)=O)[C@H](OC)C2)CC(=O)[C@H](C)/C=C(\C)[C@@H](O)[C@@H](OC)C(=O)[C@H](C)C[C@H](C)/C=C/C=C/C=C/1C`, the viability was 65.5% (active).

As for `C=CCNC1=C2C[C@@H](C)C[C@H](OC)[C@H](O)[C@@H](C)/C=C(\C)[C@H](OC(N)=O)[C@@H](OC)/C=C\C=C(\C)C(=O)NC(=CC1=O)C2=O`, the viability is 124%.

On to `CC[C@]1(O)C[C@@H]2CN(CCc3c([nH]c4ccccc34)[C@@](C(=O)OC)(c3cc4c(cc3OC)N(C=O)[C@@H]3C45CCN4CC=C[C@](CC)([C@H]45)[C@H](OC(C)=O)[C@]3(O)C(=O)OC)C2)C1` (stereo partly specified), for which the viability is 86.4% (active).

Regarding `COc1cccc2c1C(=O)c1c(O)c3c(c(O)c1C2=O)C[C@@](O)(C(C)=O)C[C@H]3O[C@H]1C[C@H](N)[C@H](O)[C@H](C)O1`, the viability is 105%.

Regarding `CCOc1ccc(Cc2cc([C@@H]3O[C@H](CO)[C@@H](O)[C@H](O)[C@@H]3O)ccc2Cl)cc1`, the viability was 91.9% (active).

Regarding `CC(=O)[C@]1(O)Cc2c(O)c3c(c(O)c2[C@H](O[C@H]2C[C@H](N)[C@H](O)[C@H](C)O2)C1)C(=O)c1ccccc1C3=O`, the viability is 115%.

Turning to `CCC1=CC2CN(C1)Cc1c([nH]c3ccccc13)[C@@](C(=O)OC)(c1cc3c(cc1OC)N(C)[C@H]1[C@@](O)(C(=O)OC)[C@H](OC(C)=O)[C@]4(CC)C=CCN5CC[C@@]31[C@H]54)C2` (stereo partly specified), the viability was 2.91% (active).

In the case of `CC(=O)O[C@H]1C(=O)[C@@]2(C)C([C@H](OC(=O)c3ccccc3)[C@]3(O)C[C@H](OC(=O)[C@H](O)[C@@H](NC(=O)c4ccccc4)c4ccccc4)C(C)=C1C3(C)C)[C@]1(OC(C)=O)CO[C@@H]1C[C@H]2O` (stereo partly specified), the viability was 125%.

As to `CO[C@H]1C[C@H]2CC[C@@H](C)[C@@](O)(O2)C(=O)C(=O)N2CCCC[C@H]2C(=O)O[C@H]([C@H](C)C[C@@H]2CC[C@H](OC(=O)C(C)(CO)CO)[C@H](OC)C2)CC(=O)[C@H](C)/C=C(\C)[C@@H](O)[C@@H](OC)C(=O)[C@H](C)C[C@H](C)/C=C/C=C/C=C/1C`, the viability is 85% (active).

Turning to `CO[C@H]1/C=C\C=C(\C)C(=O)NC2=CC(=O)C(NCCN(C)C)=C(C[C@@H](C)C[C@H](OC)[C@H](O)[C@@H](C)/C=C(\C)[C@@H]1OC(N)=O)C2=O`, the viability was 116%.

Take `CC(C)(C(=O)NCC(F)(F)C(F)(F)F)C(=O)N[C@H]1C(=O)Nc2ccccc2-c2ccccc21`: the viability is 105%.

With `CC1(C)O[C@@H]2C[C@H]3[C@@H]4CCC5=CC(=O)C=C[C@]5(C)[C@]4(F)[C@H](O)C[C@]3(C)[C@@]2(C(=O)CO)O1`, the viability was 122%.
